Screening data from PubChem BioAssay.
Compounds with a hit are over-represented: about 15% of the library has one in this group of screens.
VP16 counter: Gal4-VP16 reporter inhibition counter-screen; Drosophila S2 Gal4-VP16 UAS-luciferase, luminescence, 20 h; Potency, µM (highest dose often 53.6 µM), without a hit: at the highest dose activity, negative = inhibition, actives largely listed as inhibitors; 3.5% of 310,000 active; AID 2546;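 note: Gal4-VP16 expression switched on by copper sulfate through the metallothionein promoter; nearly all actives have a fitted effect of over 50% in size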
TDP1 cell CPT: DT40-hTDP1 cell growth loss with CPT; chicken DT40 Tdp1-/-;hTDP1 cells + 20 nM CPT, ATP luminescence, 48 h; Potency, µM (highest dose often 46.2 µM), inactives show top-dose activity change, negative = growth inhibition, actives largely listed as inhibitors; 12% of 420,000 active; AID 686979; note: nearly all actives have a fitted effect of over 55% in size
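Chicken DT40 Tdp1-/- cells stably complemented with human TDP1 were seeded at 400 cells/well in medium containing 20 nM camptothecin, exposed to pin-transferred compounds, and grown at 37 °C for at least 48 hr. Viability was read as ATP luminescence.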
DT40 TDP1 no CPT: qHTS for Inhibitors of human tyrosyl-DNA phosphodiesterase 1 (TDP1): qHTS in cells in absence of CPT. DT40 Tdp1-/- hTDP1 cells, no CPT, ATP luminescence, 48 h. Potency, µM (doses to about 46.2 µM), inactives show top-dose activity change, negative = growth inhibition, usual class: inhibitors. 15% of 420,000 active. AID 686978, 2013; note: nearly all actives have a fitted effect of over 55% in size
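Camptothecin absent (DMSO only). Human TDP1-complemented DT40 knockout cells, 400 cells/well, 37 °C for minimum 48 hr; ATP measured via CellTiter-Glo, 30 min dark incubation, luminescence.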
ELG1 DNA repair: ELG1-dependent DNA repair inhibition. HEK293T ELG1-luciferase reporter, luminescence, 16 h; DNA damage induced by 5-fluorouridine. Potency, µM (highest dose often 46.1 µM), for inactives: at the highest dose activity change, negative = inhibition, most hits filed as inhibitors. 2.3% of 330,000 active; note: nearly all actives have a fitted effect of over 55% in size
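5-Fluorouridine DNA damage + compound/DMSO, 2,000 cells/well, 16 h, 37 °C/5% CO2. ONE-Glo, 30 min RT, luminescence. Readout = decrease in reporter signal.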
RORg inh: blocks mouse ROR gamma transcriptional activity; 5.4% of 310,000 active; Drosophila S2 Gal4-RORgamma UAS-luciferase reporter, 20 h; Potency, µM (doses to about 53.6 µM), inactives show at the highest dose activity change, negative = inhibition, hits mostly inhibitors; AID 2551; P51450; note: nearly all actives have a fitted effect of over 60% in size
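Using a luciferase readout, inhibitors were identified by reduced reporter activity in Drosophila cells coexpressing a copper-inducible Gal4–ROR gamma fusion and UAS-driven Photinus luciferase, incubated 20 hr after 700 uM copper sulfate.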
12-LOX inh: blocks human arachidonate 12S-lipoxygenase; purified 12hLO, xylenol orange hydroperoxide absorbance; 1.1% of 580,000 active; Potency, µM (highest dose often 108 µM), for inactives: top-dose activity change, negative = inhibition, actives largely listed as inhibitors
Target sequence (P18054 whole entry, looked up): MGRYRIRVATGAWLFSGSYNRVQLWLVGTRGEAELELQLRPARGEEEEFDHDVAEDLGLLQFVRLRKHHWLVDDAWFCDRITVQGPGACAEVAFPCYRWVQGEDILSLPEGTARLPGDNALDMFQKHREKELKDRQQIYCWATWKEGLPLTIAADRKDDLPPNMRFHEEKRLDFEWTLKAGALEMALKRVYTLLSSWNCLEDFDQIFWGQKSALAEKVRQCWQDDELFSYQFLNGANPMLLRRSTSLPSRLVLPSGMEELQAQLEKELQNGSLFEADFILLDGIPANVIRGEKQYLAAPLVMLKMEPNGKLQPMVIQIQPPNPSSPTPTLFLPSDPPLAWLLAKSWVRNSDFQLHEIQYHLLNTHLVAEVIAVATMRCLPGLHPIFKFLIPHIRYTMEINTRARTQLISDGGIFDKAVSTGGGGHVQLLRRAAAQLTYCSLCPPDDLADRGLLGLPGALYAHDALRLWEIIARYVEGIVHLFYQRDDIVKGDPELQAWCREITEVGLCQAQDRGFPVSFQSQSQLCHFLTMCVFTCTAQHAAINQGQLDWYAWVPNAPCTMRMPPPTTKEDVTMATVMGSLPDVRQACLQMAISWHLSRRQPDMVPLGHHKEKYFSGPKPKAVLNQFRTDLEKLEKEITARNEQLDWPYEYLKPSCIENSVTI
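Hydroperoxide product was detected by ferrous iron/xylenol orange as the 573 to 405 nm absorbance ratio. Arachidonic acid at 40 uM (final) was turned over for 30 min at room temperature by 150 nM human 12hLO, pH 7.0 Hepes buffer, after 15 min compound preincubation.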
Numbers without * were called inactive; ? = inconclusive; nt = not tested or not shown; [ ] = another dose, or the depositor's remark. Calls come from the whole dose curve; as a rule, active = well fitted curve in the direction sought with a large enough effect; inconclusive = small, poorly fitted or top-dose-only effect, or another doubt; inactive = no such curve, though single readings can be large; an effect the other way counts as inactive or inconclusive. % is set by controls: 0 for no effect and ±100 for the full control effect; potency is the fitted concentration of half-maximal effect.

SMILES | VP16 counter | TDP1 cell CPT | DT40 TDP1 no CPT | ELG1 DNA repair | RORg inh | 12-LOX inh
CCOC(=O)C1CCN(Cc2cccc(Oc3ccc(Cl)cc3)c2)CC1 | 12% | ? | -25% | -18% | -14%[1.91 µM] | 1.4µM*
Cc1ccccc1C(=O)Nc1nc(-c2ccc(Br)cc2)ns1 | nt | 16µM* | 21µM* | nt | nt | -22%
CC1(C(=O)Nc2ccc3nc[nH]c3c2)CCN1C(=O)Cc1ccc(-c2ccccc2)cc1 (stereo not drawn) | nt | ? | 16µM* | nt | nt | -10%
O=C(C1CCCN(S(=O)(=O)c2cccs2)C1)N1CCN(c2ccccc2F)CC1 (stereo not drawn) | nt | 23µM* | 15µM* | nt | nt | 0%
Cc1cccnc1NC(N)=S | -5% | -3% | -2% | ? | -4% | ?
COc1ccc(Nc2ncc3c(n2)CCN(Cc2ccccc2C)C3)c(OC)c1 | nt | ? | 10µM* | nt | nt | -1%
COc1cc(C)ccc1OC(=O)C(C)Oc1ccc(Br)cc1 (stereo not drawn) | nt | nt | nt | nt | nt | 17%
CCn1c(CCc2ccccc2)n[nH]c1=S | ? | -7% | ? | 8% | 8.9µM* | ?
Cn1c(=O)c2c(-c3ccccc3)n3c(c2n(C)c1=O)C(c1ccccc1[N+](=O)[O-])Nc1ccccc1-3 (stereo not drawn) | nt | 23µM* | -82% | nt | nt | -20%
COc1cc(NC(=O)CN2C(=O)COc3ccc(S(=O)(=O)N4CCCCC4)cc32)cc(OC)c1 | 1% | ? | ? | 5% | 18% | 7%
S=c1[nH]ccn1-c1cccc(Cl)c1Cl | ? | 14% | -4% | 4% | 7.9µM* | ?
COc1ccc(-n2ncc(C(=O)NCc3cccs3)c2C2CCN(C(=O)OC(C)(C)C)CC2)cc1 | nt | ? | ? | nt | nt | -1%
O=c1c2ccccc2nc(/C=C/c2cccnc2)n1CCc1ccccc1 | -3% | 15µM* | 13µM* | ? | 29% | 0%
O=C1C2C3c4ccccc4C(c4ccccc43)C2C(=O)N1Cc1ccco1 (stereo not drawn) | 0% | ? | ? | ? | ? | 6%
Cc1cccc(NC(=O)CN(C)C(=O)C2CCN(c3ccc(C#N)cn3)CC2)c1C | nt | nt | nt | nt | nt | -20%
O=C(C[n+]1ccn(CCCNP2(=O)C=C(c3ccccc3)OC(c3ccccc3)=C2)c1)c1cccs1 | -3% | 15µM* | -20% | 4% | 31% | -17%
Cc1c(C(=O)NCc2ccc(Cl)c(Cl)c2)sc(=O)n1Cc1cccc(F)c1 | nt | ? | ? | nt | nt | -11%
COCCn1ncc(N2CCCC(CC(=O)Nc3cc(OC)ccc3OC)C2)cc1=O (stereo not drawn) | nt | nt | nt | nt | nt | 47%
COc1ccc(OC)c(C2=NOC(C(=O)NCc3cccs3)C2)c1 (stereo not drawn) | 1% | ? | 7.3µM* | -5% | 20% | -2%
CNC(=O)N(O)C1N(/N=C/c2ccccc2F)C(=S)SC1(C)C (stereo not drawn) | 23% | -12% | 13% | -9% | 20% | 0%
COc1ccc(-n2c(=S)[nH]c3cc(C(=O)Nc4ccc(C)c(F)c4)ccc3c2=O)c(OC)c1 | 13µM* | ? | ? | ? | 5µM* | ?
C[C@H](CO)N1C[C@H](C)[C@@H](CN(C)S(=O)(=O)c2ccccc2)Oc2c(NC(=O)C3CCCCC3)cccc2C1=O | nt | ? | 23µM* | 22% | nt | -3%
CCCCC(=O)N1CCCC2CCCCC21 (stereo not drawn) | nt | nt | nt | nt | nt | 11%
CCN(C(=O)c1cn(CC)c(=O)c2cc(OC)c(OC)cc12)c1ccccc1F | nt | -28% | 21µM* | nt | nt | -8%
Cc1cccc(N(CC(=O)Nc2ccc(Br)cc2)S(C)(=O)=O)c1C | nt | ? | 21µM* | nt | nt | ?
SMILES | VP16 counter | TDP1 cell CPT | DT40 TDP1 no CPT | ELG1 DNA repair | RORg inh | 12-LOX inh
CNc1nc(OC)nc(N(C#N)CN2C(=O)c3ccccc3S2(=O)=O)n1 | -20% | 15µM* | 16µM* | 23% | -26% | -7%
Cc1cc(C(=O)N/N=C/c2cc(Br)cc(Br)c2OC(=O)c2ccccc2)n[nH]1 | -102% | nt | nt | ? | -28%[10 µM] | nt
N#C/C(=C/c1ccccc1Cl)c1nc2ccccc2c(=O)[nH]1 | nt | 0% | 4% | nt | nt | 0%
CC(=O)N1Cc2ccccc2CC2(CCN(CC3CCNC3)CC2)C1 (stereo not drawn) | nt | nt | nt | nt | nt | -20%[6.33 µM]
O=C(Cn1ccn2nc(-c3ccc(F)cc3)c(CO)c2c1=O)Nc1ccc(C(F)(F)F)cc1 | nt | nt | nt | nt | nt | 18%
CCN(CC(=O)NCc1cccs1)C(=O)c1cccc(S(=O)(=O)N(CC)c2ccccc2)c1 | nt | ? | 23µM* | nt | nt | 22%
CCc1cnc2c(c1SCC(=O)NCc1ccc(C)cc1)c(=O)n(C)c(=O)n2C | nt | ? | ? | nt | nt | -18%
COc1ccc(-c2cc(=O)oc3c4c(ccc23)OCN(Cc2ccccc2)C4)cc1 | nt | 18µM* | ? | nt | nt | -19%
O=C(NNC(=S)Nc1cccc(C(F)(F)F)c1)c1ccc(Cl)cc1Cl | ? | ? | 26µM* | -12% | ? | ?
CCc1ccc(NC(=O)CSc2ncc(-c3ccc(F)cc3)o2)cc1 | nt | nt | nt | nt | nt | 1%
O=C1CS(=O)(=O)N(Cc2ccccc2F)c2ccc(Br)cc21 | nt | -5% | -16% | 9% | nt | ?
CCCCn1nnnc1C(C1CC1)N1CCN(C/C=C/c2ccccc2)CC1 (stereo not drawn) | nt | ? | 16µM* | nt | nt | ?
c1ccc2nc(-c3ccc(N4CCOCC4)cc3)ccc2c1 | 1.3µM* | -21% | -23% | ? | 1.4µM* | 0%
CC(C)(C)CNC(=O)C1(C)CCN1C(=O)c1ccccc1CCc1ccccc1 (stereo not drawn) | nt | 21µM* | 16µM* | nt | nt | 3%
COc1ccc(-n2nc(C3CCCN(C(=O)c4cccc(Cl)c4)C3)[nH]c2=O)cc1 (stereo not drawn) | nt | nt | nt | nt | nt | 33%
COc1ccc(OCCn2c(NC(=O)c3cccs3)nc3ccccc32)cc1 | nt | nt | nt | nt | nt | 23%
CC(C)(C)C(=O)Nc1cccc(NC(=O)c2cc(Cl)ccc2F)c1 | nt | nt | nt | nt | nt | 35%
Cc1cccc(CS(=O)(=O)C(C)C(=O)N(C)Cc2cccc(F)c2)c1 (stereo not drawn) | nt | nt | nt | nt | nt | -5%
COc1cc([N+](=O)[O-])cc(/C=N\NC(=O)C2COc3ccccc3O2)c1O (stereo not drawn) | 3.2µM* | ? | ? | -20% | 0.45µM* | -13%
